Common to all, as to assay: NCI-60 one-dose screen, 48 h (100 = growth as untreated, 0 = no growth, -100 = all killed)
Common to all, as to conditions: 10 µM unless noted

The subject of assay [1] is RPMI-8226 leukemia.
The test system of assay [2] is OVCAR-8 ovarian.
For assay [3], the system named is OVCAR-5 ovarian.
In assay [4] the test system is OVCAR-4 ovarian.
In assay [5] the test system is SK-OV-3 ovarian.
In assay [6] the test system is IGROV1 ovarian.
The test system of assay [7] is OVCAR-3 ovarian.
Assay [8] relates to HS 578T breast.
Assay [9] deals with NCI/ADR-RES ovarian.
Assay [10] relates to T-47D breast.
Assay [11] concerns BT-549 breast.
Assay [12] has as its system MDA-MB-435 melanoma.
In assay [13] the test system is SW-620 colon.
Assay [14] deals with HCT-116 colon.
Assay [15] concerns KM12 colon.
Assay [16] deals with MCF7 breast.
Assay [17] concerns HCC-2998 colon.

This passage reports growth results from PubChem BioAssay (NCI).

This is part of a sample that, as a whole, favours compounds with a hit. Of some 83,000 tested, about 20% had one in any assay.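 48-hour exposure, single concentration, 96-well plates; percent growth endpoint where 0 means no net growth. Active: below 10.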 Values without a mark were called inactive. The source made the active and inactive calls.

For the compound `COc1ccc(-c2csc(NC(=O)c3cc(O)c(O)c(O)c3)n2)cc1`, the growth in [1] is 41.1%; in assay [2], 57.6%; in [3] it was 86.1%; in assay [4], 58.6%; in assay [5], 77.5%; in [6] it was 46.4%. The growth in assay [7] was 72.6%; in assay [8], 101%; in assay [9], 62.2%; in [10], 44.7%; in assay [11], 66.9%; in [12], 64.4%. In addition, the growth in assay [13] was 56.8%; in assay [14], 49.5%; in [15], 84.8%.

Turning to `CCCCC1Nc2nc(SC)n(C)c(=O)c2CN(Cc2ccccc2)C1=O` (configuration not stated), the growth in [1] is 67.5%; in assay [2], 99.9%; in [3], 100%; in assay [4], 103%; in [5], 93.8%; in [6], 106%. Also, the growth in assay [7] is 113%; in assay [8], 165%; in assay [9], 89.7%; in [10] it was 93.2%; in assay [12], 99.4%; in [13] it was 107%. Besides, the growth in assay [16] was 100%; in assay [14], 97.3%; in assay [17], 94.3%; in assay [15], 105%.

`C=C(C)[C@@H]1C/C=C(/C=O)CC[C@@H]2O[C@@]2(C)CC/C=C(\C)CC1`: the growth in assay [1] was -7.67% (active); in [2], 105%; in assay [3] it was 97.2%; in [4], 122%; in assay [5], 106%; in assay [6], 986%. Besides, the growth in assay [7] is 110%; in [8], 126%; in assay [9] it was 115%; in assay [10], 101%; in assay [12], 107%; in assay [13], 115%. The growth in assay [16] was 106%; in assay [14], 105%; in assay [17] it was 126%; in [15] it was 122%.

Consider `CC[C@@H]1OC(=O)[C@H](C)[C@@H](O[C@H]2C[C@@](C)(OC)[C@@H](O)[C@H](C)O2)[C@H](C)[C@@H](O[C@@H]2O[C@H](C)C[C@H](N(C)C)[C@H]2O)[C@](C)(O)C[C@@H](C)[C@@H]2N[C@@H](COCCOC)O[C@H]([C@H]2C)[C@]1(C)O`, for which the growth in [1] was 88.8%; in assay [2], 102%; in assay [3], 105%; in assay [4], 106%; in assay [5], 109%; in [6] it was 108%. For the same compound, the growth is 124% in [7]; 115% in assay [8]; 101% in assay [9]; 105% in assay [10]; 92.2% in [11]; 106% in assay [12]. Moreover, the growth in assay [13] is 111%; in [14] it was 85.6%; in assay [17], 98.9%; in assay [15], 126%.

As to `CC(C)[C@H]1CC[C@H]2[C@@H](CC[C@H]3[C@](C)(CN)CCC[C@]23C)C1`, the growth was 21.6% in [1]; 97.9% in assay [2]; 74.7% in [3]; 67.6% in [4]; 111% in [5]; 92.6% in assay [6]. The growth in assay [7] was 22.7%; in [8], 94.6%; in assay [9] it was 89.5%; in [10], 64%; in assay [12], 1.77% (active); in assay [13] it was -12.2% (active). The growth in assay [16] is -55.8% (active); in [14], 5.32% (active); in assay [17], 29.3%; in assay [15], 36.7%.

As to `COc1ccc(-c2csc(NC(=O)c3cc(OC)c(OC)c(OC)c3)n2)cc1`, the growth in [1] was 92.7%; in assay [2], 97.2%; in assay [3], 103%; in [4] it was 96.8%; in [5] it was 101%; in [6], 100%. The growth in assay [7] is 105%; in [8], 96.4%; in assay [9] it was 115%; in assay [10] it was 94.8%; in assay [12], 96.4%; in [13] it was 102%. In addition, the growth in assay [16] was 98.3%; in [14], 106%; in assay [17], 112%; in assay [15] it was 108%.

As for `COC(=O)c1ccc2c(c1)nc(-c1ccc(O)c(OC)c1)n2-c1cc(C(C)(C)C)[nH]n1`, the growth in assay [1] is 72.8%; in [2], 98.8%; in assay [3], 117%; in assay [4], 111%; in assay [5], 133%; in [6], 101%. The growth in assay [7] is 98.1%; in assay [8], 98.2%; in [9], 98.4%; in assay [10], 92.3%; in assay [11] it was 108%; in assay [13], 104%. Besides, the growth in assay [16] is 83.6%; in assay [14], 93.5%; in [17] it was 115%; in [15], 96.9%.

For the compound `COc1cc(C(=O)/C=C/c2cccnc2Nc2ccccc2)cc(OC)c1OC`, the growth in assay [1] is -40.3% (active); in assay [2], -31.3% (active); in assay [3], -71.2% (active); in assay [4] it was -92.4% (active); in [5], -3.48% (active); in assay [6], -38.2% (active). The growth in assay [7] is -98.5% (active); in [8], 24.2%; in assay [9], 13.4%; in assay [10], -39.8% (active); in [11] it was -55.5% (active); in assay [12], -23.3% (active). In addition, the growth is -84% (active) in assay [13], -94.9% (active) in assay [14], -76.7% (active) in assay [17] and -88.2% (active) in [15].

`Cc1c(N(C)CS(=O)(=O)O)c(=O)n(-c2ccccc2)n1C`: the growth in assay [1] is 99.2%; in assay [2] it was 109%; in assay [3], 106%; in assay [4], 116%; in assay [5], 104%; in assay [6] it was 103%. Further, the growth is 118% in assay [7]; 125% in assay [8]; 109% in assay [9]; 107% in [10]; 96.5% in assay [11]; 103% in assay [12]. Moreover, the growth in assay [13] was 108%; in assay [14], 105%; in [17], 121%; in assay [15] it was 109%.

As for `O=C1C[C@@H]2/C(=C(O)\C=C\c3ccccc3)C(=O)C=C[C@@H]2O1`, the growth was 32.5% in [1]; 8.54% (active) in [2]; 51.5% in assay [3]; 37.5% in [4]; 86.1% in [5]; -52.6% (active) in [6]. The growth in [7] was -46.2% (active); in [8], -2.33% (active); in [9], 7.67% (active); in [10], 16.7%; in [11], -40.5% (active); in [12], -31.6% (active). In addition, the growth in assay [13] was -33.2% (active); in assay [14] it was -90.6% (active); in assay [17] it was 99.6%; in [15], -91% (active).

For `C=C(C)[C@H]1CC/C(C)=C/CC[C@]2(C)O[C@H]2CC/C(COC(C)=O)=C\C1=O`, the growth in assay [1] is -80.2% (active); in [2], 107%; in assay [3], 98.7%; in assay [4], 123%; in assay [5], 111%; in [6], 74.4%. Also, the growth in assay [7] is 164%; in [8], 119%; in assay [9], 102%; in assay [10], 95.1%; in [12], 95.2%; in [13], 109%. Also, the growth in [16] is 110%; in [14], 95%; in assay [17], 103%; in assay [15], 143%.

On to `CCC(C)CC(C)C(=O)c1c(O)ccn(O)c1=O` (configuration not stated), for which the growth is 11.7% in [1]; 17.8% in [2]; 72.8% in assay [3]; 30.3% in assay [4]; 65.3% in assay [5]; 24.2% in assay [6]. Moreover, the growth in assay [7] is 19%; in [8], 62%; in assay [9], 4.73% (active); in assay [10], 35.5%; in [12] it was 46.8%; in [13], 25%. Further, the growth in assay [16] was 18.9%; in assay [14], 22.7%; in assay [17], 89.7%; in [15] it was 34.2%.

Consider `CC(=O)c1nc2ccccc2n1CCn1cc(CC(N)C(=O)O)c2ccccc21` (configuration not stated), for which the growth in [1] is 90%; in assay [2], 99%; in assay [3], 96.9%; in assay [4], 98.8%; in assay [5], 108%; in assay [6], 99.1%. For the same compound, the growth in assay [7] was 108%; in assay [8], 109%; in assay [9] it was 97.5%; in [10], 106%; in assay [11], 105%; in [12], 101%. For the same compound, the growth is 114% in assay [13], 106% in assay [14], 102% in [17] and 104% in [15].

Consider `COc1ccc(-c2cc(Cc3cccs3)c(=O)n(Cn3ccc4ccccc43)n2)cc1`, for which the growth was 88% in [1]; 99.2% in assay [2]; 99.9% in [3]; 111% in [4]; 106% in assay [5]; 124% in assay [6]. In addition, the growth was 111% in assay [7]; 112% in assay [8]; 109% in assay [10]; 116% in assay [11]; 90.8% in assay [12]; 114% in assay [13]. The growth was 106% in assay [14], 107% in assay [17] and 110% in assay [15].
